Assay outcomes from PubChem BioAssay.
PI5P4Ka inh = qHTS for Inhibitors of phosphatidylinositol 5-phosphate 4-kinase (PI5P4K); 1.2% of 330,000 active; max response, %; PI5P4Kalpha enzyme, ADP-Glo luminescence, 60 min; stronger effect = lower value; active = max response of -50% or lower; inconclusive = between -30% and -50%; inactive = -30% or higher; note: value at the top dose of about 77 µM
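Reactions run in 0.038 M HEPES pH 7.4, 0.28 mM EGTA, 0.1% CHAPS and 5% DMSO, with PI5P4Kalpha, substrate, compound and 5 microM ATP final, one hour at room temperature. Readout is ADP-Glo luminescence.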
BAZ2B inh = qHTS Assay for Inhibitors of BAZ2B. Bromodomain adjacent to zinc finger domain protein 2B (Homo sapiens), Q9UIF8. AlphaScreen BAZ2B-H3K14Ac peptide displacement. Potency, µM (highest dose often 114 µM), most hits filed as inhibitors. 4.4% of 360,000 active. AID 504333, 2011; note: nearly all actives have a fitted effect of over 60% in size
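Compounds, titrated to a top concentration of 110 uM, were incubated 30 min at room temperature with preformed BAZ2B/acetyl-K14 H3 peptide complex (50 nM each). Proximity signal was measured by AlphaScreen after 20 min with beads.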
JMJD2A Tudor inh = qHTS Assay for Inhibitors of JMJD2A-Tudor Domain; 4.4% of 390,000 active; Potency, µM (top dose mostly 114 µM), most hits filed as inhibitors; Lysine-specific demethylase 4A (Homo sapiens), O75164; AlphaScreen JMJD2A-Tudor / H3K4me3 peptide binding; AID 504339, 2011; note: nearly all actives have a fitted effect of over 50% in size
PLK1 PBD block = qHTS for Inhibitors of PLK1-PDB (polo-like kinase 1 - polo-box domain): Primary Screen; Serine/threonine-protein kinase PLK1 (Homo sapiens), P53350; Plk1 PBD binding of FITC phosphopeptide, fluorescence polarization; Potency, µM, most hits filed as inhibitors; 2.8% of 360,000 active; AID 720504, 2013; note: series mostly up to about 57 µM; nearly all actives have a fitted effect of over 65% in size
HP1b chromo inh = HTS for Inhibitors of HP1-beta Chromodomain Interactions with Methylated Histone Tails; Chromobox protein homolog 1 (Homo sapiens), P83916; AlphaScreen HP1-beta / biotin-H3K9me3 peptide binding; Potency, µM (top dose mostly 114 µM), actives largely listed as inhibitors; 0.56% of 390,000 active; note: nearly all actives have a fitted effect of over 70% in size
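Compound inhibition of the preformed complex between 50 nM HP1-beta and 50 nM biotinylated H3K9me3 peptide was read by AlphaScreen. Buffer was PBS pH 7.4 with 0.01% Tween-20. Incubations ran 30 min at room temperature, with 10 ug/mL donor/acceptor beads.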
G9a inh = qHTS Assay for Inhibitors of Histone Lysine Methyltransferase G9a; 8.8% of 350,000 active; Histone-lysine N-methyltransferase EHMT2 (Homo sapiens), Q96KQ7; Potency, µM (top dose mostly 102 µM), usual class: inhibitors; AID 504332, 2011; G9a H3K9 monomethylation, AlphaScreen, 2 h; note: nearly all actives have a fitted effect of over 75% in size
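Readings reflect AlphaScreen signal from monomethyl-H3K9 antibody detection. HMT at 20 nM; substrate b-H3K9 500 nM; cofactor SAM 20 uM; 2 h RT reaction; compounds tested as titrations in qHTS with 15 min preincubation.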
TbPYK inh = qHTS of Trypanosoma Brucei Inhibitors: Confirmatory Assay for Cherry-picked Compounds; shares compounds with PLK1 PBD block; recombinant TbPYK, Kinase-Glo ATP luminescence; Potency, µM (highest dose often 76.9 µM), usual class: inhibitors; 67% of 890 active; note: nearly all actives have a fitted effect of over 70% in size
TbPYK ADP-Glo = qHTS of Trypanosoma Brucei Inhibitors: Orthogonal Assay for Cherry-picked Compounds. AID 720584, 2013. recombinant TbPYK, ADP-Glo luminescence, 60 min. Potency, µM (doses to about 76.9 µM), most hits filed as inhibitors. shares compounds with PLK1 PBD block. 62% of 890 active; note: nearly all actives have a fitted effect of over 75% in size
A number is an active result; 0 = inactive; ? = inconclusive; - = no result given; [ ] = remark or other dose. Compounds with a hit are over-represented: about 12% of the library has one in this group of screens. Unless noted, calls come from the whole dose curve; as a rule, active = well fitted curve in the direction sought with a large enough effect; inconclusive = small, poorly fitted or top-dose-only effect, or another doubt; inactive = no such curve, though single readings can be large; an effect the other way counts as inactive or inconclusive.

SMILES	PI5P4Ka inh	BAZ2B inh	JMJD2A Tudor inh	PLK1 PBD block	HP1b chromo inh	G9a inh	TbPYK inh	TbPYK ADP-Glo
O=C1C=CC(=O)N1CCCCCCN1C(=O)C=CC1=O	-58.4	0	17.8µM	3.36µM	?	1.58µM	7.08µM	7.08µM
O=C(Cn1cnc2ccccc21)Nc1cccc([N+](=O)[O-])c1	0	0	0	0	0	0[12.7 µM]	-	-
CCOc1ccc(-c2c(=O)n(O)c3ccccc3[n+]2[O-])cc1	0	56µM	79µM	?	0	0[2.33 µM]	?	0
COc1ccccc1N1C(=O)c2cccnc2C1=O	0	?	0	0	0	0	-	-
COCC(C)n1c(COc2ccccc2F)nnc1SCC(=O)Nc1oc(C)c2c(C)n[nH]c(=O)c12 (configuration not stated)	0	0	0	0	0	10µM	20µM	17.8µM
COC(=O)c1sc(NC(=O)c2cc(-c3ccccc3)nc3ccccc23)c(C#N)c1C	?	0	0	2.7µM	7.9µM	?	7.1µM	7.1µM
Cc1ccc(N=C2C(=O)Nc3ccccc32)cc1	0	0	0	0	0	0	-	-
Clc1cccc(-n2ncc3c(NCCCN4CCOCC4)ncnc32)c1	-	0	0	-	0	0	-	-
COc1ccc(-n2c(=S)[nH]c3cc(C(=O)N4CCN(c5ccccc5)CC4)ccc3c2=O)cc1	0	0	0	0	0	0	-	-
CCN1CCC(N2CCN(c3ccc(Cl)cc3)CC2)CC1	0	0	0	0	0	0	-	-
COc1ccc(S(=O)(=O)N2CCN(CC(=O)c3ccc(O)c(O)c3)CC2)cc1	0	0	?	0	0	28.2µM	?	?
O=S(=O)(/N=S1\CC=CCN1S(=O)(=O)c1ccccc1)c1ccccc1 (configuration not stated)	-50.4	-	0	3.36µM	?	-	0.501µM	1.41µM
Cc1ccc(NC(=O)CN2C(=O)NC(Cc3ccccc3)C2=O)cc1Cl (configuration not stated)	0	0	0	0	0	0[12.7 µM]	-	-
Cc1ccc(CN(C)C(=O)c2ccccc2Oc2ccccc2)o1	0	0	?	0	0	?	20µM	25.1µM
COCCN(Cc1cc2cccc(C)c2n2nnnc12)C(=O)C(F)(F)F	-	0	0	0	0	0	0	0
Cn1c(Oc2ccc(Cl)cc2)nc2c1c(=O)n(Cc1ccc(F)cc1)c(=O)n2C	-	0	0	-	0	0	-	-
COc1cccc(C=Nc2ccc3c(c2)CCC3)c1O	0	?	?	?	0	0	-	-
CCNC(=O)C1CCCN(Cc2ccc(OCc3ccccc3)cc2)CC1 (configuration not stated)	0	-	-	0	-	-	-	-
CCN(CC)c1ccc(N=C2C(=O)Nc3ccccc32)cc1	?	11.2µM	15.8µM	0	?	6.31µM	?	0
O=C(CN1C(=O)COc2ccc(S(=O)(=O)N3CCOCC3)cc21)N1CCN(c2cccc(C(F)(F)F)c2)CC1	-	0	0	-	0	0	-	-
Cc1ccc(S(=O)(=O)N(C)c2ccc(C(=O)NC3CCCCC3)cc2)cc1	0	-	-	0	-	-	-	-
CC(=O)c1cccc(OCc2cc(C(=O)N(C)Cc3ccc(C)o3)no2)c1	0	0	79.4µM	0	?	-	14.1µM	35.5µM
COc1ccc2[nH]cc(CCNc3ncnc4ccc(-c5ccc6c(c5)OCO6)cc34)c2c1	-	-	-	-	-	0[0.501 µM]	-	-
O=C1OC(Nc2ccc3c(c2)OCO3)c2ccccc21 (configuration not stated)	0	39.8µM	50.1µM	0	?	?	0.501µM	12.6µM
O=C(NCCNC(=O)c1ccc(Br)o1)c1cccnc1	0	0	0	0	0	0	-	-
SMILES	PI5P4Ka inh	BAZ2B inh	JMJD2A Tudor inh	PLK1 PBD block	HP1b chromo inh	G9a inh	TbPYK inh	TbPYK ADP-Glo
COc1ccccc1NC(=O)C(O)C(O)C(=O)Nc1ccccc1OC (configuration not stated)	0	0	0	?	0	0[12.7 µM]	-	-
O=c1c2sc3ccccc3c2[nH]c(=S)n1CCN1CCOCC1	0	0	?	0	0	3.55µM	3.98µM	5.62µM
Cc1cc(-c2cc(-c3ccc(Cl)cc3)nc(N)c2C#N)co1	-68.8	?	39.8µM	21.2µM	0	?	0	39.8µM
CCN1C(=O)/C(=C/C=C2\C=CN(CC)c3ccccc32)SC1=S	0	2µM	?	0	3.55µM	8.91µM	22.4µM	?
CN(C)c1ccc(/C=N/NC(=O)C2COc3ccccc3O2)o1 (configuration not stated)	0	0	0	0	0	?	?	35.5µM
CCOc1ccc(-n2c(SCc3ccc([N+](=O)[O-])cc3)nnc2-c2ccccc2)cc1	0	0	56µM	0	0	?	11µM	8.9µM
CCn1c(C(=O)NCc2cccnc2)cc2sc(Cl)cc21	-	0	0	0	0	0[12.7 µM]	?	?
Cc1nc(-c2coc3cc(O)c(C)cc3c2=O)cs1	0	0	0	0	0	0[12.7 µM]	-	-
Cc1csc(N=Nc2ccc(N(C)C)cc2)[n+]1[O-]	-55.5	-	-	0	-	-	17.8µM	0
CCOC1=NN(c2ccccc2)C(=O)/C1=C\N(C)C	0	0	0	0	0	?	-	-
Cn1cccc1C(=O)C(=O)Nc1cc(Cl)cc(Cl)c1	?	0	15.8µM	2.99µM	0	0	0	0
Cc1cc(C)cc(OCC(=O)N(Cc2ccc(C)o2)C2CCS(=O)(=O)C2)c1 (configuration not stated)	-	0	0	-	0	0	-	-
Cc1oc(-c2ccc(Cl)cc2)nc1CN1CCCC(C(=O)NCc2ccccc2)C1 (configuration not stated)	-	0	0	-	0	0	-	-
Cc1cccc(OC(C)C(=O)NCc2ccc(S(N)(=O)=O)cc2)c1 (configuration not stated)	0	0	0	0	0	0	-	-
COc1cc(N2C(=O)C=CC2=O)ccc1N1C(=O)C=CC1=O	-68.2	-	4.47µM	2.38µM	?	-	1.12µM	1.78µM
O=c1c2ccccc2nc(/C=C/c2ccccc2)n1CCc1ccccc1	0	0	0	0	0	0	-	-
Cc1ccc(C(=S)N2CCN(Cc3ccccc3)CC2)cc1	0	?	0	8.44µM	0	?	8.91µM	12.6µM
